High-throughput results from PubChem.
Sampled rows, rich in hits. Any-hit rate of the full collection: about 2.8%.
sPLA2-III inh – human group III sPLA2 inhibitors, primary screen, biochemical, QFRET, BODIPY PC-A2 liposome substrate | Group 3 secretory phospholipase A2 (Homo sapiens), Q9NZ20 | QFRET BODIPY PC-A2 liposome hydrolysis, fluorescence | inhibition, % at 12.2 µM | actives 0.56% (n = 370,000);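 active means inhibition above mean plus 3 SD of compounds lying within the high and low control bounds, cut at about 19% in these data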
Target sequence (Q9NZ20 whole entry, looked up): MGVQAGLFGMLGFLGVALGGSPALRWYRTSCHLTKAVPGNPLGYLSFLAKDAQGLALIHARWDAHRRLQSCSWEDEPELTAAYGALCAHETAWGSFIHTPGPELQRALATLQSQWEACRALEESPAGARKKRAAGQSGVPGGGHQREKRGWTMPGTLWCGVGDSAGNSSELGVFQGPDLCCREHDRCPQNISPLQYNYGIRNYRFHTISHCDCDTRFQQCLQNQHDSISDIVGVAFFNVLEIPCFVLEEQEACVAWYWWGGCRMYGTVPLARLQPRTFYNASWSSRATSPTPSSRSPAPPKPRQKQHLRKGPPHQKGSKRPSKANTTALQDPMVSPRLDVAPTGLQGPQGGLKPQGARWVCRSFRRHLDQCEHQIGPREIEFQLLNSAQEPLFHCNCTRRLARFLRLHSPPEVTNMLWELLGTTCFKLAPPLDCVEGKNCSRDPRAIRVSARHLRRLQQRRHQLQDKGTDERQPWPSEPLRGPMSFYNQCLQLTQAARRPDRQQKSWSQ
MsrA inhibitor – bovine MsrA enzyme inhibitors, primary screen, biochemical, absorbance, HTS | purified bovine MsrA, absorbance read-out | Methionine sulfoxide reductase A (Bos taurus) | inhibition, % at 15.5 µM | actives 0.75% (n = 360,000) | AID 651718, 2012; in the data active means inhibition above about 4.5%
MsrA act – bovine MsrA enzyme activators, primary screen, biochemical, absorbance, HTS; Methionine sulfoxide reductase A (Bos taurus); purified bovine MsrA, absorbance read-out; activation, % at 10.6 µM; actives 0.3% (n = 360,000); in the data active means activation above about 7.5%
rCAG binder – binders of r(CAG) RNA repeats, primary screen, biochemical, fluorescence; r(CAG) RNA repeat, TO-PRO-1 dye displacement fluorescence; inhibition, % at 3 µM; actives 1.3% (n = 370,000); AID 651821, 2012;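 active means inhibition above the plate cutoff, the mean of all test compounds on that plate plus 3 SD, cut at about 35% in these data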;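 further: higher means more dye released from RNA so lower well fluorescence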
rCAG binder conf – small molecules binding CAG repeat RNA – biochemical, fluorescence, confirmation | shares compounds with rCAG binder | r(CAG) RNA repeat, TO-PRO-1 dye displacement fluorescence | inhibition, % at 3 µM | actives 70% (n = 4,300) | AID 652065, 2013;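 active means inhibition above a per-plate cutoff, the mean inhibition of sample wells plus 3 SD, cut at about 35% in these data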;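 further: loss of TO-PRO-1 fluorescence as compound displaces dye from 1x1 AA loop RNA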
dCAG dye counter – displacement of TO-PRO-1 from CAG DNA duplex, counter-screen for rCAG RNA repeat binder project, biochemical, fluorescence, TO-PRO-1 dye, d(CAG) DNA oligo; actives 94% (n = 4,300); d(CAG) DNA oligo TO-PRO-1 dye displacement; shares compounds with rCAG binder; AID 652068, 2013; inhibition, % at 3 µM;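 active means inhibition above its plate's cutoff, the mean test-well inhibition plus 3 SD, cut at about 4.8% in these data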;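 further: hits displace the dye from DNA and so lower well fluorescence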
DNA CAG DR – inhibitors of DNA CAG/GTC TO-PRO-1 complex, dose response, counter-screen for rCAG RNA repeat binder project, biochemical, fluorescence, TO-PRO-1 dye | shares compounds with rCAG binder | IC50, µM | DNA CAG/GTC duplex TO-PRO-1 dye displacement fluorescence | actives 20% (n = 250); in the data active means IC50 below about 10 µM
Each line names hits and unclear results; the compound was inactive in the other large screens (follow-up assays come after a bar, where shown).

COc1ccccc1NS(=O)(=O)c1cc(C(=O)Nc2ccc(S(=O)(=O)Nc3onc(C)c3C)cc2)ccc1C	rCAG binder 70 | rCAG binder conf 78 | dCAG dye counter 30 | DNA CAG DR inactive
Cc1ccc(C)c(OCc2ccc(C(=O)Nc3ccc([N+](=O)[O-])cn3)o2)c1	none
COCCN1C(=O)N[C@@H](c2ccco2)C(C(=O)OC)=C1C	none
Clc1cccc(N2CCN(CCCN3CCN(c4ccccc4)CC3)CC2)c1	none
O=C1NN(c2ccccc2)C(=O)C1=Cc1ccccc1O	none
O=C(Nc1ccc(S(=O)(=O)Nc2cnc3ccccc3n2)cc1)c1ccc(Cl)c([N+](=O)[O-])c1	rCAG binder 78.7 | rCAG binder conf 66.7 | dCAG dye counter 30.0
Cc1ccc(S(=O)(=O)Nc2ccc(O)c(S(=O)(=O)c3ccc(C)cc3)c2)cc1	none
COCCNC(=O)C(c1ccc(F)cc1)N(Cc1cccs1)C(=O)CCC(=O)Nc1ccccn1 (stereo not drawn)	none
O=C(N/N=C/c1c(O)n(-c2ccccc2Cl)c(=O)c2ccccc12)c1cccnc1	rCAG binder 46.9 | rCAG binder conf inactive | dCAG dye counter 8.0
Cc1noc(NS(=O)(=O)c2ccc(NC(=O)c3ccc(OC(C)C)cc3)cc2)c1C	rCAG binder 44 | rCAG binder conf inactive | dCAG dye counter inactive
Cc1ccc(S(=O)(=O)Nc2ccc3cn[nH]c3c2)cc1	rCAG binder 47.1 | rCAG binder conf inactive | dCAG dye counter inactive
Cc1c([N+](=O)[O-])cc(S(=O)(=O)Nc2ccc(-c3ccc(N4CCCC4)nn3)cc2)cc1[N+](=O)[O-]	rCAG binder 56 | rCAG binder conf 65 | dCAG dye counter 28
N#C/C(=C/c1ccc(-c2ccc(Br)cc2)o1)C(=O)NC1CCCCC1	none
Cc1cc2nc(-c3ccco3)c(Cc3ccccc3C(F)(F)F)n2c(C)c1Br	rCAG binder 47 | rCAG binder conf 37 | dCAG dye counter 14
CC(=O)[C@H]1CC[C@H]2[C@@H]3CC=C4C[C@@H](OS(=O)(=O)O)CC[C@]4(C)[C@H]3CC[C@]12C	rCAG binder 39.3 | rCAG binder conf 39.2 | dCAG dye counter 9.8
O=C(O)c1ccccc1NC(c1ccccc1)c1ccc(Cl)cc1 (stereo not drawn)	rCAG binder 58 | rCAG binder conf 54 | dCAG dye counter 11 | DNA CAG DR inactive
CCn1c(C)nc2cc(C(=O)NNC(=S)Nc3ccccc3OC)ccc21	none (no result: MsrA act)
Cc1onc(C(=O)N2CCC(Cc3ccccc3)CC2)c1[N+](=O)[O-]	none
O=C(O)c1ccn2c(C(=O)c3ccc(Cl)cc3)c(-c3ccccc3)cc2c1	rCAG binder 67.9 | rCAG binder conf 64.5 | dCAG dye counter 23.3 | DNA CAG DR inactive
Cc1noc(NS(=O)(=O)c2ccc(NC(=O)c3cc(S(=O)(=O)Nc4ccc(F)cc4)ccc3Cl)cc2)c1C	rCAG binder 59 | rCAG binder conf 52 | dCAG dye counter 23
COc1ccccc1NS(=O)(=O)c1cccc(NC(=O)Nc2cccc(Cl)c2)c1	rCAG binder 35 | rCAG binder conf inactive | dCAG dye counter 13
CCOC(=O)c1c(NC(=O)Nc2ccc(Cl)cc2)sc(C)c1C	none
Cc1ccc(S(=O)(=O)Nc2ccc3c(c2)C(=O)c2ccccc2-3)cc1	rCAG binder 37.1 | rCAG binder conf inactive | dCAG dye counter 7.0
Cc1ccc(S(=O)(=O)Nc2ccc(Br)cc2C(NCC(=O)O)c2ccccc2)cc1 (stereo not drawn)	rCAG binder 72.7 | rCAG binder conf 74.5 | dCAG dye counter 26.0 | DNA CAG DR inactive
Cc1cccc(C(=O)N=c2c(C#N)cc3c(=O)n4cccc(C)c4nc3n2Cc2ccco2)c1	rCAG binder 47.2 | rCAG binder conf 38.3 | dCAG dye counter 17.6
O=[N+]([O-])c1ccc(Cl)c(S(=O)(=O)Nc2cccc(-c3ccc(N4CCCC4)nn3)c2)c1	rCAG binder 47 | rCAG binder conf 52 | dCAG dye counter 18
COc1cccc(-c2cnc(C(O)c3ccc(Cl)cc3C)[nH]2)c1 (stereo not drawn)	none
CCNC(=S)N/N=C/c1ccc(F)cc1	none (no result: MsrA act)
O=C(NC1CC1)c1c[nH]c2ccc(S(=O)(=O)Nc3cccc(C(F)(F)F)c3)cc2c1=O	rCAG binder 36.5 | rCAG binder conf inactive | dCAG dye counter 6.0
O=C1C=C(Nc2ccc(F)cc2)c2ccccc2C1=O	none
Cc1ccc(F)c(C2C3C=CCC(c4cccc(-c5ccc(N(C)C)cc5)c4)C3C(=O)N2Cc2ccccc2)c1 (stereo not drawn)	none
Cc1c(CC(=O)O)c(=O)oc2c(C)c(OCc3nn[nH]n3)ccc12	none
O=C(CN1CCN(c2ccc(O)cc2)CC1)Nc1ccc2c(c1)OCCCO2	none
Cc1ccc(OCCCCN2CCCCC2)c(C)c1	none
CCOC(=O)c1c(NC(=O)/C=C/C(=O)O)sc(C)c1-c1ccc(Cl)cc1	rCAG binder 45.5 | rCAG binder conf 45.5 | dCAG dye counter 11.4
Cc1ccc(S(=O)(=O)n2ccc3c2CCCC3=O)cc1	none
CC1(C(=O)NS(=O)(=O)c2ccc(Cl)s2)CCN1C(=O)c1ccc(C2CCCCC2)cc1 (stereo not drawn)	rCAG binder 65.8 | rCAG binder conf 74.2 | dCAG dye counter 36.5
N#CC(C#N)=NNc1ccc(S(=O)(=O)N2CCCCC2)cc1	rCAG binder 45.5 | rCAG binder conf 41.2 | dCAG dye counter 15.3
O=[N+]([O-])c1cc(S(=O)(=O)Nc2cccc(C(F)(F)F)c2)ccc1-n1nnc2ccccc21	rCAG binder 78.1 | rCAG binder conf 68.6 | dCAG dye counter 33.5
CNC(=O)OCc1cccc(COC(=O)NC)n1	none
C[C@H]1O[C@@H](n2cc(F)c(=O)[nH]c2=O)[C@H](O)[C@@H]1O	none
CCN1C(=O)[C@@H]2[C@@H](c3ccc(-c4ccc(F)cc4)cc3)N3CCC[C@@]3(C(=O)OC)[C@@H]2C1=O	none
Cc1cc(C)nc(N/N=C/c2ccco2)n1	none
CC(=O)c1ccccc1OCC(O)CNC1CCCC1 (stereo not drawn)	none
Cc1ccc(-c2cc(C(=O)Nc3ccc(S(=O)(=O)Nc4onc(C)c4C)cc3)[nH]n2)c(O)c1	rCAG binder 84 | rCAG binder conf 78 | dCAG dye counter 44
CC1=Nc2nc(N3CCCCC3)c(C#N)c3c4c(nc(c23)N1)N(c1ccc(C(C)C)cc1)C(=O)C4	rCAG binder 62 | rCAG binder conf 38 | dCAG dye counter 22
CC(C)(C)c1cc(NC(=O)COC(=O)c2ccccc2)n(-c2ccccc2)n1	none
Nc1[nH]n(-c2ccccc2)c(=O)c1N=Nc1ccc2c(c1)OCCO2	none
